Drawing on PubChem BioAssay (NCI), this text covers growth for 8 molecules.

Test systems include HT29 colon; SNB-75 CNS; SNB-19 CNS; U251 CNS; PC-3 prostate; SK-MEL-5 melanoma; UACC-62 melanoma; LOX IMVI melanoma; SK-MEL-28 melanoma; SK-MEL-2 melanoma; EKVX NSCLC; SN12C renal; UO-31 renal; TK-10 renal; ACHN renal; CAKI-1 renal; CCRF-CEM leukemia; MOLT-4 leukemia; SR leukemia; A498 renal.
Holding throughout (test): NCI-60 one-dose screen, 48 h (100 = growth as untreated, 0 = no growth, -100 = all killed)
What all share (conditions): 10 µM

The panel holds about 83,000 compounds, 20% with a hit somewhere; the sample as a whole holds those more often.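 Activity criterion: percent growth below 10, measured after cells in 96-well plates were exposed to a single compound concentration for 48 hours.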 A number with no mark means an inactive call. Calls of active or inactive are those of the source.

On to `CCCCCCNC(=O)Oc1ccc(/C(=C(/CC)Cc2ccccc2)c2ccc(OCCN3CCCCC3)cc2)cc1`, for which the growth in the assay on HT29 colon is 20.3%; in the assay with SNB-75 CNS, 80.2%; with SNB-19 CNS, 85.9%; in the assay on U251 CNS, 69.3%; with PC-3 prostate, 73.2%; with SK-MEL-5 melanoma, 84.5%. Moreover, the growth in the assay on UACC-62 melanoma is 99.5%; with LOX IMVI melanoma, 96.8%; in the assay with SK-MEL-28 melanoma, 96.4%; in the assay on SK-MEL-2 melanoma, 91.3%; with EKVX NSCLC, 85.1%; with SN12C renal it was 80.7%. Further, the growth in the assay on UO-31 renal is 60.4%; in the assay with TK-10 renal it was 93.7%; in the assay on ACHN renal, 100%; with CAKI-1 renal it was 96.9%; with CCRF-CEM leukemia, 66.7%; in the assay on MOLT-4 leukemia, 55.2%. In addition, the growth in the assay on SR leukemia is 0.769% (active).
Consider `COc1ccc(OC)c(/C=C/c2nc(SCc3ccccc3)n(-c3ccc(Cl)cc3)n2)c1`, for which the growth in the assay with HT29 colon is 63.1%; in the assay on SNB-75 CNS, 59.6%; in the assay on SNB-19 CNS, 61.4%; with U251 CNS, 38.7%; in the assay with PC-3 prostate it was 35.6%; in the assay with SK-MEL-5 melanoma, 45.2%. Further, the growth with UACC-62 melanoma was 33.9%; with LOX IMVI melanoma, 32.4%; in the assay on SK-MEL-28 melanoma, 71.5%; in the assay on SK-MEL-2 melanoma it was 69.2%; in the assay on EKVX NSCLC it was 74.3%; in the assay on SN12C renal, 74.2%. In addition, the growth with UO-31 renal was -48.7% (active); with TK-10 renal, 105%; with ACHN renal it was 80.8%; in the assay on CAKI-1 renal, 0.228% (active); in the assay with CCRF-CEM leukemia it was 24.2%; in the assay on MOLT-4 leukemia it was 30.4%. Moreover, in the assay with SR leukemia, the growth is 19.5%.
Take `O=C(Nc1nc(-c2ccccc2Cl)cs1)c1cc(-c2ccc(Cl)cc2)nc2ccc(Cl)cc12`: the growth is 6.1% (active) in the assay on HT29 colon; 20.6% in the assay on SNB-75 CNS; 39% with SNB-19 CNS; 12.5% in the assay on U251 CNS; 20.8% in the assay on PC-3 prostate; -25.4% (active) in the assay with SK-MEL-5 melanoma. Further, the growth is 37.5% in the assay on UACC-62 melanoma; 15% in the assay on LOX IMVI melanoma; 53.5% in the assay with SK-MEL-28 melanoma; 10.7% with SK-MEL-2 melanoma; 73.9% in the assay with EKVX NSCLC; 30.3% in the assay on SN12C renal. The growth in the assay on UO-31 renal was 28.4%; in the assay with TK-10 renal, 98.4%; with ACHN renal it was 36.9%; in the assay with CAKI-1 renal, 81.7%; in the assay with CCRF-CEM leukemia it was 28.4%; in the assay with MOLT-4 leukemia, 18.4%. In the assay on SR leukemia, the growth is 12.9%.
For `COc1ccc(NC2=NC(C)(CO)CS2)cc1` (configuration not stated), the growth with HT29 colon is 105%; with SNB-75 CNS, 83.5%; in the assay on SNB-19 CNS, 103%; with U251 CNS it was 101%; in the assay with PC-3 prostate, 82.2%; with SK-MEL-5 melanoma, 96.3%. In addition, the growth is 96.1% in the assay on UACC-62 melanoma; 95.7% in the assay on LOX IMVI melanoma; 106% in the assay with SK-MEL-28 melanoma; 108% in the assay on SK-MEL-2 melanoma; 106% in the assay with EKVX NSCLC; 91.1% in the assay on SN12C renal. For the same molecule, the growth in the assay with UO-31 renal was 77.7%; with TK-10 renal, 110%; with ACHN renal it was 96.7%; with A498 renal, 94.2%; with CCRF-CEM leukemia, 89.6%; in the assay on MOLT-4 leukemia it was 96.7%. Further, the growth in the assay on SR leukemia was 126%.
For `N#CSCC1CC(O)(c2ccccc2)CC(c2ccc(Cl)cc2)O1` (configuration not stated), the growth was 3.59% (active) with HT29 colon; 49.2% in the assay on SNB-75 CNS; 81.5% with SNB-19 CNS; 55.2% in the assay on U251 CNS; 29.4% in the assay on PC-3 prostate; 68.3% with SK-MEL-5 melanoma. Besides, the growth is 56.5% in the assay with UACC-62 melanoma; 13.1% in the assay with LOX IMVI melanoma; 72.1% with SK-MEL-28 melanoma; 40.5% in the assay on SK-MEL-2 melanoma; 54% in the assay with EKVX NSCLC; 23.2% with SN12C renal. For the same molecule, the growth was 15.1% in the assay on UO-31 renal; -5.7% (active) with TK-10 renal; 48.3% with ACHN renal; 44.5% in the assay on CAKI-1 renal; 15% in the assay on CCRF-CEM leukemia; -11.5% (active) with MOLT-4 leukemia. In addition, the growth in the assay with SR leukemia was 11.4%.
As to `COc1cc(-c2nc(-c3nnc(-c4ccccc4Cl)o3)c3ccccn23)cc(OC)c1OC`, the growth in the assay with HT29 colon is 91.4%; with SNB-75 CNS it was 79.4%; with SNB-19 CNS, 101%; in the assay with U251 CNS, 96.9%; in the assay with PC-3 prostate, 74.2%; in the assay on SK-MEL-5 melanoma, 80.2%. Besides, the growth is 69.8% with UACC-62 melanoma; 77.9% with LOX IMVI melanoma; 94.6% with SK-MEL-28 melanoma; 79% in the assay on SK-MEL-2 melanoma; 92.2% in the assay with EKVX NSCLC; 82.9% in the assay with SN12C renal. In addition, the growth in the assay with UO-31 renal is 67.6%; with TK-10 renal, 106%; in the assay on ACHN renal, 68.3%; in the assay with A498 renal it was 84.3%; with CCRF-CEM leukemia, 51.4%; in the assay with MOLT-4 leukemia, 56.3%. Moreover, the growth in the assay on SR leukemia was 72.2%.
With `Cc1ccc(NC(=O)Nc2cccnc2)cc1NC(=O)Nc1cccnc1`, the growth in the assay with HT29 colon is 89.6%; in the assay with SNB-75 CNS, 95.9%; in the assay with SNB-19 CNS it was 94%; in the assay on U251 CNS, 79%; in the assay on PC-3 prostate, 43.4%; in the assay on SK-MEL-5 melanoma it was 64.3%. Moreover, the growth was 75.7% in the assay with UACC-62 melanoma; 96.6% with LOX IMVI melanoma; 98.8% with SK-MEL-28 melanoma; 83% with SK-MEL-2 melanoma; 82.4% with EKVX NSCLC; 92% in the assay on SN12C renal. In addition, the growth with UO-31 renal was 85.3%; in the assay with TK-10 renal, 92.1%; in the assay on ACHN renal, 83.8%; in the assay on A498 renal, 90.7%; with CCRF-CEM leukemia, 58.2%; in the assay with MOLT-4 leukemia, 66.8%. Besides, in the assay on SR leukemia, the growth was 31.3%.
Consider `O=C(CSSCC(=O)c1ccc(Cl)cc1)c1ccc(Cl)cc1`, for which the growth was 92.6% in the assay on HT29 colon; 62% in the assay on SNB-75 CNS; 52.8% in the assay with SNB-19 CNS; 53.7% in the assay on U251 CNS; 61.1% in the assay with PC-3 prostate; 29.7% in the assay with SK-MEL-5 melanoma. Further, the growth is 57.8% in the assay on UACC-62 melanoma; 40.7% in the assay with LOX IMVI melanoma; 59.5% with SK-MEL-28 melanoma; 79.5% with SK-MEL-2 melanoma; 91.4% in the assay on EKVX NSCLC; 79.1% with SN12C renal. Further, the growth was 86.4% in the assay with UO-31 renal; 41.3% in the assay on TK-10 renal; 82.1% in the assay with ACHN renal; 96.5% in the assay with CAKI-1 renal; 15.3% with CCRF-CEM leukemia; 13.9% with MOLT-4 leukemia. Further, the growth with SR leukemia is 18.7%.
